Assay outcomes deposited in PubChem by National Center for Advancing Translational Sciences (NCATS).
Most compounds without a hit are left out; they make up all but 5.6% or so of the library.
PKM2 activator: activators of human pyruvate kinase M2 | actives 0.34% (n = 260,000) | Potency, µM (top dose mostly 57.5 µM), usual class: activators | P14618 | AID 1631 | purified PKM2, Kinase-Glo ATP luminescence, activation; response scale: 0% is enzyme alone, no compound; note: nearly all actives have a fitted effect of over 55% in size
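ATP formation by purified human PK-M2, quantified via coupled luciferase luminescence after 1 h at room temperature with 0.1 mM ADP and 0.5 mM PEP final.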
Gal4-VP16 FLuc: inhibits Gal4-VP16 luciferase reporter, ROR gamma counter-screen | Potency, µM (series often up to 53.6 µM), actives largely listed as inhibitors | Drosophila S2 Gal4-VP16 UAS-luciferase, luminescence, 20 h | actives 3.5% (n = 310,000) | AID 2546;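 note: Gal4-VP16 expression switched on by copper sulfate through the metallothionein promoter; nearly all actives have a fitted effect of over 50% in size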
Six1-Eya2 blk: inhibitors of human Six1/Eya2 interaction. AID 651725. Q15475+O00167. activity change, % (concentration not given with the values). AlphaScreen GST-Six1/His-Eya2 binding, biochemical; hits give low values. actives 0.56% (n = 360,000); in the data active = activity change below about -65%; inconclusive = mostly about -30% to -63%
Target sequence (O00167 whole entry, looked up): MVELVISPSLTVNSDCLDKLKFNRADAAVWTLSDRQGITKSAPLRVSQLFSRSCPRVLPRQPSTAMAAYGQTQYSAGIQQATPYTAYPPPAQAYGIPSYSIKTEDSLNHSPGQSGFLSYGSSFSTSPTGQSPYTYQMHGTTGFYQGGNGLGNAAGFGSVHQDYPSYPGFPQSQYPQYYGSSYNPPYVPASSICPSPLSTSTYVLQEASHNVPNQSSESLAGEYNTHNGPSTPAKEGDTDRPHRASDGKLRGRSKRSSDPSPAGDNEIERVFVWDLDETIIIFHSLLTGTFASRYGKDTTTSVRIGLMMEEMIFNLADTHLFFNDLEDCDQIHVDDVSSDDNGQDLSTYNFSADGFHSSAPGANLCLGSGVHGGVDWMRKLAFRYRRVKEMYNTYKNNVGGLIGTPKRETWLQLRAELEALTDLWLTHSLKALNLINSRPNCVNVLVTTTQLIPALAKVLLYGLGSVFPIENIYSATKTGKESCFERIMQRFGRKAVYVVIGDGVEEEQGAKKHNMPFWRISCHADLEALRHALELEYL
Target sequence (Q15475 whole entry, looked up): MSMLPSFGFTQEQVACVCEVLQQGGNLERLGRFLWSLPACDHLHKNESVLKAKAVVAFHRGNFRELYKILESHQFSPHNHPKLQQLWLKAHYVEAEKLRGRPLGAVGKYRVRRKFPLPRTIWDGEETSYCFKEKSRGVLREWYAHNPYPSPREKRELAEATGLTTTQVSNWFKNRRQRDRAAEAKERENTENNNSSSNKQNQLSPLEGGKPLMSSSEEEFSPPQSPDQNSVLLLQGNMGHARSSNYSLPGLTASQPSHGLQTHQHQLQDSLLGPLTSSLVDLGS
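GST-Six1 + His-Eya2 (5X stock: 250/500 nM); Tris pH 8.0, 300 mM NaCl, 0.05% BSA, 0.02% Tween 20; GSH donor/Ni acceptor beads; 1 h 37 °C dark; AlphaScreen readout.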
RORgamma inh: blocks mouse ROR gamma transcriptional activity; AID 2551; actives 5.4% (n = 310,000); Drosophila S2 Gal4-RORgamma UAS-luciferase reporter, 20 h; Potency, µM (doses to about 53.6 µM), hits mostly inhibitors; P51450; note: nearly all actives have a fitted effect of over 60% in size
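In this cell-based reporter format, copper sulfate (700 uM final) drives Gal4–ROR gamma fusion expression from a metallothionein promoter in Drosophila Schneider cells; compounds preincubated 1 hr, reporter read after 20 hr at ambient temperature.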
CtBP-E1A inh: CtBP/E1A binding inhibition | AlphaScreen GST-E1A/His-CtBP binding, 1536-well; hits give low values | activity change, % (test concentration not listed) | actives 0.49% (n = 340,000) | AID 651724; in the data active = activity change below about -65%; inconclusive = mostly about -30% to -63%
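Steps: dispense buffer (Tris pH 8.0, NaCl 300 mM, TCEP 1 mM, BSA, Tween 20); add 5X protein mix (GST-E1A, His-CtBP, 125 nM each); pin 23 nL compound; 2 h at 37 °C, dark; add 5X beads (50 ug/mL); 1 h; read.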
Hits are given with their value; i = inactive; ? = inconclusive; nt = no result given; [ ] = another dose, or the depositor's remark. Unless noted, calls come from the whole dose curve; as a rule, active = well fitted curve in the direction sought with a large enough effect; inconclusive = small, poorly fitted or top-dose-only effect, or another doubt; inactive = no such curve, though single readings can be large; an effect the other way counts as inactive or inconclusive.

SMILES	PKM2 activator	Gal4-VP16 FLuc	Six1-Eya2 blk	RORgamma inh	CtBP-E1A inh
CCOC(=O)c1c(-c2ccc(-c3ccccc3)cc2)csc1NC(=O)CNCCN(C)C	nt	1.58µM	i	0.631µM	i
COc1ccc(C(NC(C)=O)c2ccc3cccnc3c2O)c(OC)c1 (stereo unspecified)	i	4.5µM	?	?	?
CNC(=S)NNC(=O)c1noc(C)c1C(=O)N1CCN(C(c2ccccc2)c2ccccc2)CC1	i	i	i	i	i
Cc1cccc(COC[C@H](Cc2ccccc2)N2CCN(C(=O)c3ccc(Cl)c(Cl)c3)CCC2=O)c1	nt	nt	i	nt	i
Cc1cc(C(F)(F)F)c(C#N)c(SCC(=O)Nc2nc3ccccc3s2)n1	i	i	i	?	i
O=[N+]([O-])c1ccc(Sc2nnnn2-c2ccccc2)c(Cl)c1	i	i	i	?	i
COCCNS(=O)(=O)c1cc2[nH]c3c(c2cc1C)C(=O)CC(C)(C)C3	nt	i	i	i	i
Cc1nn(C)c(C)c1/C=C/C(=O)c1ccc(Cl)cc1Cl	i	?	i	i	i
CCCCCC(=O)Nc1nc(C)c(-c2csc(Nc3cc(Cl)ccc3OC)n2)s1	i	i	i	i	i
Cc1ccc(NC(=O)CN2C(=S)NC(C)(C)CC2C)cc1Cl (stereo unspecified)	nt	?	i	14.1µM	i
Cc1ccc(-c2nc(C)c(C(=O)O)s2)cc1	i	?	i	8.9µM	i
O=C(N/N=C/c1c[nH]c2ccccc12)c1cccc(Cl)c1	nt	?	i	?	nt
Nc1ccc(C(=O)N/N=C\c2ccc(OC(=O)c3ccccc3Cl)cc2)cc1	i	i	i	i	nt
COc1ccc(-c2ccc(/C=C3\C(=O)N(c4ccccc4)N=C3c3ccccc3)o2)c([N+](=O)[O-])c1	i	i	i	i	i
CCc1nnc(N/N=C/c2ccc(N3CCC(C)CC3)c([N+](=O)[O-])c2)n1N	i	?	i	10µM	?
CCC1(c2ccccc2)NC(=O)N(CC(=O)Nc2ccccc2N2CCCC2)C1=O (stereo unspecified)	nt	nt	i	nt	-68.0
O=C(c1cccs1)N1CCC(c2nc3c(nnn3Cc3cccc(Cl)c3)c(=O)[nH]2)CC1	i	i	-68	?	i
O=[N+]([O-])c1ccc(Nc2nc(N/N=C\c3ccc4c(c3)OCO4)nc(N3CCCCC3)n2)cc1	i	?	i	4.5µM	i
C=CCC[C@@H](Cc1ccc(F)cc1)C(=O)OC[C@H](C)NC(=O)[C@@H](CC=C)CC(=O)N[C@@H](CO)Cc1ccccc1	nt	nt	i	nt	nt
CC(=O)Oc1ccc(C2(C)CC(C)(C)NC(=S)N2C)c(OC(C)=O)c1 (stereo unspecified)	i	?	i	12.6µM	i
O=C(O)C(c1ccccc1)C1(O)CC2CCC1C2 (stereo unspecified)	nt	nt	i	nt	i
Cc1cc(NC(=O)CSc2ccc(-c3ccc(F)cc3)nn2)no1	7.08µM	i	i	i	i
CCOC(=O)C1=C(C)NC(C)=C(C(=O)OCC)C1C(=O)OCC(=O)NCCc1ccc(S(N)(=O)=O)cc1	nt	nt	i	nt	i
O=C(CCCc1nc(-c2ccccc2)no1)Nc1cccnc1	i	?	i	i[10 µM]	i
FC(F)(F)c1nnc2c(Sc3ccccn3)nc3ccccc3n12	i	20µM	i	10µM	i
SMILES	PKM2 activator	Gal4-VP16 FLuc	Six1-Eya2 blk	RORgamma inh	CtBP-E1A inh
Cc1ccc(-c2nc3cccnc3s2)cc1NC(=O)C1c2ccccc2Oc2ccccc21	i	11µM	i	13µM	i
O=C(NCCc1ccc([N+](=O)[O-])cc1)c1ccccc1	i	i	i	i	i
Cc1cc(Br)ccc1NC(=S)NCCc1ccccc1	i	6.31µM	i	2.51µM	i
CNC(=S)Nc1cccc(C(C)=O)c1	i	i	i	i	i
CN(C)S(=O)(=O)c1ccc(Cl)c(NC(=O)COC(=O)c2ccc3c(c2)NC(=O)CS3)c1	i	i	i	i	nt
CC(C)CN1CCC(=O)N(C(CSc2ccc(Br)cc2)Cc2ccccc2)CC1 (stereo unspecified)	nt	i	nt	?	nt
COc1ccccc1C(=O)Nc1nnc(-c2ccc3c(c2)CCCC3)o1	i	3.98µM	i	i	i
Cc1ccc(SCC(c2ccccc2)N2CCN(C)CCC2=O)cc1 (stereo unspecified)	nt	i	nt	i	nt
S=C(NN=Cc1ccccn1)N(Cc1ccccn1)Cc1ccccn1	nt	nt	-90.9	nt	-94.1
CC(C)(C)c1ccc(/C=N/NC(=S)NCc2ccccc2)cc1	i	1.1µM	i	0.79µM	i
O=C(CCCN1C(=O)/C(=C\c2ccccc2)SC1=S)Nc1ccc(O)cc1	i	1.8µM	i	2µM	?
COC(=O)c1cc(C(=O)OC)n(Cc2ccc(C)cc2)c1C	i	i	i	i	i
CC(C)(C)OC(=O)C(C)(C)O/N=C(\C(=O)O)c1csc(N)n1	i	i	i	i	i
COc1cc([N+](=O)[O-])cc(/C=N/NC(=O)CC#N)c1O	i	i	nt	i	nt
N#CC1=C(N)N2C(=C(C#N)C1c1ccc(Br)cc1)Nc1ccccc12 (stereo unspecified)	i	11.2µM	i	?	i
CCN(CC)CCNC(=O)C(=O)Nc1cc2c3c(c1)CCC(=O)N3CCC2	nt	i	i	i	i
Cc1ccc(/C=C2/SC(=S)N(c3ccc(S(=O)(=O)Nc4nccs4)cc3)C2=O)cc1	?	0.79µM	i	5.6µM	i
O=C(N/N=C/c1ccc(O)cc1)Nc1cccc2nsnc12	i	i	?	?	i
O=C(Cn1ccc(NC(=O)OCc2ccccc2)nc1=O)NCc1nc2ccccc2[nH]1	nt	nt	i	nt	i
O=c1[nH]c(CN2CCN(c3ccccc3O)CC2)nc2scc(-c3ccccc3Cl)c12	i	i	i	i	i
COc1ccccc1OCCn1c(=S)[nH]c2ccccc21	i[11.5 µM]	10µM	i	10µM	i
Cc1cnc([N+](=O)[O-])n1CCOC(=O)NC(=O)c1cccc(F)c1	i	i	i	i	i
Cc1ccc(NC2=Nc3ccccc3CC2)cc1	i	?	i	11.2µM	i
Oc1ccc2ccccc2c1N=Nc1ccc(F)cc1	i	i	?	i	i
CC1=CC(=C(C#N)c2nc3ccccc3s2)C=C(C)N1c1ccc(F)cc1	i	i	i	?	i
SMILES	PKM2 activator	Gal4-VP16 FLuc	Six1-Eya2 blk	RORgamma inh	CtBP-E1A inh
COc1ccc(Cl)cc1N1C(=O)CC(N2CCN(S(=O)(=O)c3ccccc3F)CC2)C1=O (stereo unspecified)	nt	nt	i	nt	i
COCCCNC(=S)NNC(=S)NCCCOC	i	i	i	?	i
C=CCNC(=O)NC(=S)c1ccccc1	i	?	i	12.6µM	i
Cc1ccccc1N=Cc1cccc(O)c1O	i	i	?	i	i
Nc1[nH]n(-c2ccccc2)c(=O)c1N=Nc1ccc2c(c1)OCCO2	i	?	-69	?	i
CCCc1ccc(OC(=O)c2cccs2)cc1	i	i	i	i	i
O=C(NC(Cc1ccccc1)C(=O)N1CCCCC1)c1ccccc1 (stereo unspecified)	nt	nt	i	nt	i
C=C(C)COc1ccc(-c2n[nH]c(C)c2Oc2ccccc2OC)c(O)c1	i	i	i	1.58µM	i
Cc1cc(C)c(NC(=O)CS(=O)CC(=O)N2CCN(c3cccc(C)c3C)CC2)c(C)c1 (stereo unspecified)	nt	i	i	i	i
CC1CCN(c2cc(N3CCOCC3)c([N+](=O)[O-])cc2F)CC1	i	i	i	i	i
O=C(N/N=C/c1cc(Br)ccc1O)c1cccc(N2CCCC2=O)c1	i	5.6µM	-78	1µM	-67
